About 83,000 compounds went through this panel and 20% of them were active in at least one assay; those are over-represented in the sample as a whole.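 Cell lines were cultured in 96-well plates, exposed to a single compound concentration, and assessed for percent growth 48 hours later.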 Values without a mark were called inactive. Active and inactive are the calls of the source. The calls were made as follows: active = growth percent below 10; inactive = the rest.
Tests used:
Test in all cases: NCI-60 one-dose screen, 48 h (100 = growth as untreated, 0 = no growth, -100 = all killed)
NCI-H23 lung = settings: 10 µM unless noted
NCI-H226 lung = settings: 10 µM unless noted
NCI-H322M lung = settings: 10 µM unless noted
HOP-62 NSCLC = settings: 10 µM unless noted
NCI-H460 lung = settings: 10 µM unless noted
A549/ATCC NSCLC = settings: 10 µM unless noted
786-0 renal = settings: 10 µM unless noted
COLO 205 colon = settings: 10 µM unless noted
DU-145 prostate = settings: 10 µM unless noted
K-562 leukemia = settings: 10 µM unless noted
MALME-3M melanoma = settings: 10 µM unless noted
MDA-MB-231 breast = settings: 10 µM unless noted
RXF 393 renal = settings: 10 µM unless noted
SF-268 CNS = settings: 10 µM unless noted
SF-295 CNS = settings: 10 µM unless noted
SF-539 CNS = settings: 10 µM unless noted
UACC-257 melanoma = settings: 10 µM unless noted
M14 melanoma = settings: 10 µM unless noted
HOP-92 NSCLC = settings: 10 µM unless noted
NCI-H522 lung = settings: 10 µM

Compound	growth (NCI-H23 lung)	growth (NCI-H226 lung)	growth (NCI-H322M lung)	growth (HOP-62 NSCLC)	growth (NCI-H460 lung)	growth (A549/ATCC NSCLC)	growth (786-0 renal)	growth (COLO 205 colon)	growth (DU-145 prostate)	growth (K-562 leukemia)	growth (MALME-3M melanoma)	growth (MDA-MB-231 breast)	growth (RXF 393 renal)	growth (SF-268 CNS)	growth (SF-295 CNS)	growth (SF-539 CNS)	growth (UACC-257 melanoma)	growth (M14 melanoma)	growth (HOP-92 NSCLC)	growth (NCI-H522 lung)
CCOc1cc(/C=C/C(=O)C(C(=O)/C=C/c2ccc(OC(=O)CNc3nnc(C)s3)c(OCC)c2)C(=O)CNc2nnc(C)s2)ccc1OC(=O)CNc1nnc(C)s1	-2.16% (active)	-14.8% (active)	6.22% (active)	3.59% (active)	-46.8% (active)	8.11% (active)	-73.7% (active)	-55% (active)	-68.7% (active)	-41.8% (active)	-20.8% (active)	-36.9% (active)	-78.5% (active)	-16.4% (active)	-24.7% (active)	-54.5% (active)	15.3%	-26.3% (active)	–	–
COc1ccc2c(c1)c(CC(=O)[Se]C)c(C)n2C(=O)c1ccc(Cl)cc1	5.36% (active)	-34% (active)	55.8%	-0.299% (active)	–	7.25% (active)	9.49% (active)	50.1%	-7.9% (active)	29.8%	-41.9% (active)	44.4%	4.4% (active)	-26.5% (active)	12.7%	-17.4% (active)	3.77% (active)	-13.9% (active)	-6.92% (active)	–
CC(C)N(Cc1ccccc1)c1c(Cl)ssc1=O	106%	101%	109%	113%	109%	–	102%	106%	94.9%	108%	104%	89.3%	74.8%	118%	108%	96%	94.3%	91%	–	–
O=[N+]([O-])c1ccc(NS(=O)(=O)c2ccc(Cl)c(Cl)c2)cc1	81.5%	82.5%	111%	82%	77.7%	75.1%	76.5%	122%	94%	66.3%	88%	76%	93.2%	97%	50.3%	82.6%	–	79%	–	–
O=C(N/N=C/c1ccc(Cl)cc1Cl)c1ccccc1Nc1cccc(C(F)(F)F)c1	70.5%	50%	86.2%	57.9%	–	–	74.9%	109%	–	35.3%	92.5%	48.9%	–	112%	24.4%	-93% (active)	83.6%	95.6%	-0.368% (active)	67%
CCCCCCCC[Si](OCC)(OCC)OCC	98.2%	96.1%	103%	101%	107%	102%	99.3%	108%	105%	99.2%	91.6%	104%	104%	104%	111%	98.8%	114%	98.7%	–	–
Nc1ncnc2c1CN(Cc1ccccc1)CC2	98.3%	113%	117%	106%	107%	90.3%	101%	115%	132%	98.1%	–	104%	122%	105%	105%	99.2%	111%	111%	–	–
[N-]=[N+]=NCc1cccc(/C(O)=C/C(=O)C(=O)O)c1	85.4%	86.1%	93.8%	94.5%	104%	–	97.3%	99.6%	92.1%	110%	91.5%	88.4%	24.6%	91.5%	143%	100%	100%	118%	–	–
COc1cnc2c(c1)C(=O)c1c-2n(CCCNC(C)C)c(=O)c2cc(F)ccc12	-39.9% (active)	-52.6% (active)	-13.1% (active)	-35.8% (active)	–	-68.6% (active)	-73% (active)	-19.7% (active)	-8.54% (active)	-6.91% (active)	-70.1% (active)	1.51% (active)	-85.5% (active)	4.2% (active)	-23% (active)	-73.4% (active)	-16% (active)	-81.9% (active)	-8.3% (active)	–
